# Data from the supplement of paper PMC8728848.
# About 410 targets per protein were measured; listed, in parts, are those with the strongest signals and a random draw of the rest.
# B1: PhypaEULS3 (Physcomitrella patens) (protein)
# chain: MLPVRLHCKADPNFNLAAVPGQGPVMVPFSPNDDFQVWYKDVTMSTRVKDETGSSAFSLINKATGQALRHAPEDLAQCLLADYDSNALDQTVLWTMSEDMGQGYCCIRLASQITRNLDVFRGDKKSGGVKEGSPVITFAWKKQDNQIWKMITAILEQKLISEEDLNSAVDHHHHHH
# Tests used:
# Experiment in all cases: glycan array binding signal (z-score within array); higher = stronger binding
# Conditions in all cases: glycan notation: IUPAC condensed, linker removed
# [1] = target: Fuc(a1-2)Gal(b1-4)GlcNAc(b1-3)Gal(b1-4)GlcNAc(b1-2)Man(a1-3)[Fuc(a1-2)Gal(b1-4)GlcNAc(b1-3)Gal(b1-4)GlcNAc(b1-2)Man(a1-6)]Man(b1-4)GlcNAc(b1-4)GlcNAc
# Procedure, shortened: (§1)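 Columns mapping to the same glycan were averaged after glycan names were converted to IUPAC-condensed notation. The data come from 3228 arrays in the Consortium for Functional Glycomics database, limited to those with an available protein sequence. Binding is reported as a within-array Z-score averaged across arrays of one protein sequence and across linkers.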
# [2] = target: Fuc(a1-2)Gal3S(b1-4)GlcNAc
# Procedure, shortened: as §1
# [3] = target: Fuc(a1-2)Gal6S(b1-3)GlcNAc6S
# Procedure, shortened: as §1
# [4] = target: Fuc(a1-2)[GalNAc(a1-3)]Gal(b1-3)GlcNAc(b1-6)GalNAc
# Procedure, shortened: as §1
# [5] = target: Fuc(a1-3)[Gal(b1-4)]GlcNAc(b1-6)[Gal(b1-3)GlcNAc(b1-3)]Gal(b1-4)Glc
# Procedure, shortened: as §1
# [6] = target: Fuc(a1-3)[Gal(b1-4)]GlcNAc6S
# Procedure, shortened: as §1
# [7] = target: Gal(a1-3)Gal(b1-3)GlcNAc(b1-6)GalNAc
# Procedure, shortened: as §1
# [8] = target: Gal(a1-3)Gal(b1-4)GlcNAc(b1-3)GalNAc
# Procedure, shortened: as §1
# Gal(b1-3)GlcNAc(b1-2)Man = target: Gal(b1-3)GlcNAc(b1-2)Man
# Procedure, shortened: as §1
# [9] = target: Gal(b1-3)GlcNAc(b1-6)Gal(b1-4)GlcNAc
# Procedure, shortened: as §1
# Gal(b1-3)GlcNAc6S = target: Gal(b1-3)GlcNAc6S
# Procedure, shortened: as §1
# [10] = target: Gal(b1-3)[Neu5Ac(a2-6)]GalNAc
# Procedure, shortened: as §1
# Gal(b1-4)Glc6S = target: Gal(b1-4)Glc6S
# Procedure, shortened: as §1
# Gal(b1-4)GlcNAc(b1-2)Man = target: Gal(b1-4)GlcNAc(b1-2)Man
# Procedure, shortened: as §1
# [11] = target: Gal(b1-4)GlcNAc(b1-2)[Gal(b1-4)GlcNAc(b1-6)]Man(a1-6)[GlcNAc(b1-4)][Gal(b1-4)GlcNAc(b1-2)Man(a1-3)]Man(b1-4)GlcNAc(b1-4)GlcNAc
# Procedure, shortened: as §1
# [12] = target: Gal(b1-4)GlcNAc(b1-3)Gal(b1-3)GalNAc
# Procedure, shortened: as §1
# [13] = target: Gal(b1-4)GlcNAc(b1-3)Gal(b1-4)GlcNAc(b1-3)Gal(b1-4)GlcNAc(b1-3)Gal(b1-4)GlcNAc(b1-2)Man(a1-3)[Gal(b1-4)GlcNAc(b1-3)Gal(b1-4)GlcNAc(b1-3)Gal(b1-4)GlcNAc(b1-3)Gal(b1-4)GlcNAc(b1-2)Man(a1-6)]Man(b1-4)GlcNAc(b1-4)[Fuc(a1-6)]GlcNAc
# Procedure, shortened: as §1
# [14] = target: Gal3S(b1-4)[Fuc(a1-3)]Glc6S
# Procedure, shortened: as §1
# [15] = target: Gal3S(b1-4)[Fuc(a1-3)]GlcNAc6S
# Procedure, shortened: as §1
# Gal4S6S(b1-4)GlcNAc = target: Gal4S6S(b1-4)GlcNAc
# Procedure, shortened: as §1
# Gal6S(b1-3)GlcNAc6S = target: Gal6S(b1-3)GlcNAc6S
# Procedure, shortened: as §1
# [16] = target: GalNAc3S(b1-4)[Fuc(a1-3)]GlcNAc
# Procedure, shortened: as §1
# GalNAc4S6S(b1-4)GlcNAc = target: GalNAc4S6S(b1-4)GlcNAc
# Procedure, shortened: as §1
# Glc(a1-4)Glc = target: Glc(a1-4)Glc
# Procedure, shortened: as §1
# Glc(b1-6)Glc = target: Glc(b1-6)Glc
# Procedure, shortened: as §1
# GlcA(b1-3)Gal = target: GlcA(b1-3)Gal
# Procedure, shortened: as §1
# [17] = target: GlcNAc(a1-4)Gal(b1-4)GalNAc
# Procedure, shortened: as §1
# [18] = target: GlcNAc6S(b1-3)Gal(b1-4)GlcNAc
# Procedure, shortened: as §1
# Kdn(a2-6)Gal(b1-4)GlcNAc = target: Kdn(a2-6)Gal(b1-4)GlcNAc
# Procedure, shortened: as §1
# [19] = target: Man(a1-2)Man(a1-2)Man(a1-6)[Man(a1-3)]Man
# Procedure, shortened: as §1
# [20] = target: Man(a1-2)Man(a1-3)[Man(a1-2)Man(a1-6)]Man(a1-6)[Man(a1-2)Man(a1-2)Man(a1-3)]Man
# Procedure, shortened: as §1
# [21] = target: Man(a1-2)Man(a1-6)[Man(a1-3)]Man(a1-6)[Man(a1-2)Man(a1-2)Man(a1-3)]Man(b1-4)GlcNAc(b1-4)GlcNAc
# Procedure, shortened: as §1
# [22] = target: Man(a1-3)[Man(a1-6)]Man(a1-6)[Man(a1-3)]Man(b1-4)GlcNAc(b1-4)GlcNAc
# Procedure, shortened: as §1
# [23] = target: Man(a1-3)[Man(a1-6)]Man(b1-4)GlcNAc(b1-4)GlcNAc
# Procedure, shortened: as §1
# [24] = target: Neu5Ac(a2-3)Gal(b1-3)GlcNAc(b1-2)Man
# Procedure, shortened: as §1
# [25] = target: Neu5Ac(a2-3)Gal(b1-3)[GlcNAc(b1-6)]GalNAc
# Procedure, shortened: as §1
# [26] = target: Neu5Ac(a2-3)Gal(b1-3)]Neu5Ac(a2-3)Gal(b1-4)]GlcNAc
# Procedure, shortened: as §1
# [27] = target: Neu5Ac(a2-3)Gal(b1-4)GlcNAc(b1-3)Gal(b1-4)GlcNAc(b1-3)Gal(b1-4)GlcNAc
# Procedure, shortened: as §1
# [28] = target: Neu5Ac(a2-3)Gal(b1-4)GlcNAc(b1-6)GalNAc
# Procedure, shortened: as §1
# Neu5Ac(a2-3)GalNAc = target: Neu5Ac(a2-3)GalNAc
# Procedure, shortened: as §1
# [29] = target: Neu5Ac(a2-6)Gal(b1-4)GlcNAc(b1-2)Man(a1-6)[Man(a1-3)]Man(b1-4)GlcNAc(b1-4)GlcNAc
# Procedure, shortened: as §1
# [30] = target: Neu5Ac(a2-6)Gal(b1-4)GlcNAc(b1-3)Gal(b1-3)GlcNAc
# Procedure, shortened: as §1
# [31] = target: Neu5Ac(a2-6)Gal(b1-4)GlcNAc(b1-3)Gal(b1-4)GlcNAc(b1-3)Gal(b1-4)GlcNAc
# Procedure, shortened: as §1
# [32] = target: Neu5Ac(a2-6)Gal(b1-4)GlcNAc(b1-3)Gal(b1-4)GlcNAc(b1-3)GalNAc
# Procedure, shortened: as §1
# [33] = target: Neu5Ac(a2-6)Gal(b1-4)GlcNAc(b1-3)GalNAc
# Procedure, shortened: as §1
# [34] = target: Neu5Ac(a2-6)Gal(b1-4)GlcNAc(b1-6)[Gal(b1-3)GlcNAc(b1-3)]Gal(b1-4)Glc
# Procedure, shortened: as §1
# [35] = target: Neu5Ac(a2-6)GalNAc(b1-4)GlcNAc
# Procedure, shortened: as §1
# [36] = target: Neu5Ac(a2-8)Neu5Ac(a2-3)Gal(b1-3)GalNAc(b1-4)[Neu5Ac(a2-3)]Gal(b1-4)Glc
# Procedure, shortened: as §1
# [37] = target: Neu5Ac(a2-8)Neu5Ac(a2-3)[GalNAc(b1-4)]Gal(b1-4)Glc
# Procedure, shortened: as §1
# [38] = target: Neu5Ac(a2-8)Neu5Ac(a2-8)Neu5Ac
# Procedure, shortened: as §1
# Neu5Gc(a2-6)GalNAc = target: Neu5Gc(a2-6)GalNAc
# Procedure, shortened: as §1
binder,measurement,setting,value
B1,glycan array binding signal (z-score),[1],0.946
same,glycan array binding signal (z-score),[2],-0.262
same,glycan array binding signal (z-score),[3],3.08
same,glycan array binding signal (z-score),[4],0.713
same,glycan array binding signal (z-score),[5],2.22
same,glycan array binding signal (z-score),[6],-0.239
same,glycan array binding signal (z-score),[7],0.611
same,glycan array binding signal (z-score),[8],3.21
same,glycan array binding signal (z-score),Gal(b1-3)GlcNAc(b1-2)Man,0.702
same,glycan array binding signal (z-score),[9],1.01
same,glycan array binding signal (z-score),Gal(b1-3)GlcNAc6S,1.42
same,glycan array binding signal (z-score),[10],-0.203
same,glycan array binding signal (z-score),Gal(b1-4)Glc6S,0.095
same,glycan array binding signal (z-score),Gal(b1-4)GlcNAc(b1-2)Man,1.11
same,glycan array binding signal (z-score),[11],-0.969
same,glycan array binding signal (z-score),[12],2.27
same,glycan array binding signal (z-score),[13],-0.557
same,glycan array binding signal (z-score),[14],0.258
same,glycan array binding signal (z-score),[15],2.66
same,glycan array binding signal (z-score),Gal4S6S(b1-4)GlcNAc,-0.245
same,glycan array binding signal (z-score),Gal6S(b1-3)GlcNAc6S,4.14
same,glycan array binding signal (z-score),[16],-0.804
same,glycan array binding signal (z-score),GalNAc4S6S(b1-4)GlcNAc,2.6
same,glycan array binding signal (z-score),Glc(a1-4)Glc,-0.811
same,glycan array binding signal (z-score),Glc(b1-6)Glc,-1.38
same,glycan array binding signal (z-score),GlcA(b1-3)Gal,-1.49
same,glycan array binding signal (z-score),[17],-1.15
same,glycan array binding signal (z-score),[18],1.26
same,glycan array binding signal (z-score),Kdn(a2-6)Gal(b1-4)GlcNAc,0.671
same,glycan array binding signal (z-score),[19],0.733
same,glycan array binding signal (z-score),[20],-0.367
same,glycan array binding signal (z-score),[21],2.25
same,glycan array binding signal (z-score),[22],-0.185
same,glycan array binding signal (z-score),[23],0.192
same,glycan array binding signal (z-score),[24],-0.422
same,glycan array binding signal (z-score),[25],3.83
same,glycan array binding signal (z-score),[26],0.062
same,glycan array binding signal (z-score),[27],0.343
same,glycan array binding signal (z-score),[28],2.29
same,glycan array binding signal (z-score),Neu5Ac(a2-3)GalNAc,-0.098
same,glycan array binding signal (z-score),[29],-0.347
same,glycan array binding signal (z-score),[30],0.4
same,glycan array binding signal (z-score),[31],0.398
same,glycan array binding signal (z-score),[32],0.528
same,glycan array binding signal (z-score),[33],0.678
same,glycan array binding signal (z-score),[34],0.339
same,glycan array binding signal (z-score),[35],0.235
same,glycan array binding signal (z-score),[36],-0.561
same,glycan array binding signal (z-score),[37],-0.005
same,glycan array binding signal (z-score),[38],-0.561
same,glycan array binding signal (z-score),Neu5Gc(a2-6)GalNAc,2.46
